Assay results from PubChem BioAssay (NCATS).
Inconclusive results are not listed. Activity calls are given as the source filed them. Calls come from the whole dose curve; as a rule, active = well fitted inhibition curve with a large enough effect; inconclusive = small, poorly fitted or top-dose-only effect; inactive = flat fitted curve, though single readings scatter.

Legend:
[1] = qHTS profiling for inhibitors of Plasmodium falciparum proliferation (AID 504749);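 for activity, negative = inhibition: 0% = DMSO vehicle and full inhibition = artemisinin control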; for all read-outs here: nearly all actives have a fitted effect of over 60% in size; conditions: P. falciparum in erythrocytes, SYBR Green DNA, 72 h; for activity, negative = inhibition: at 28.7 µM (top of the series)
Outline: (§1)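 Parasite proliferation within erythrocytes, 72 h exposure. Endpoint: SYBR Green I fluorescence after overnight lysis at room temperature. Controls: 0.29 uM artemisinin, DMSO.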

3D7 = experiment: as above; conditions: P. falciparum in erythrocytes, SYBR Green DNA, 72 h; series mostly up to 28.7 µM
Outline: as §1

7G8 = experiment: as above; conditions: P. falciparum in erythrocytes, SYBR Green DNA, 72 h; series mostly up to 28.7 µM
Outline: as §1

AA1029 = experiment: as above; conditions: P. falciparum in erythrocytes, SYBR Green DNA, 72 h; series mostly up to 28.7 µM
Outline: as §1

AS120 = experiment: as above; conditions: P. falciparum in erythrocytes, SYBR Green DNA, 72 h; series mostly up to 28.7 µM
Outline: as §1

ATS189 = experiment: as above; conditions: P. falciparum in erythrocytes, SYBR Green DNA, 72 h; series mostly up to 28.7 µM
Outline: as §1

ATS95 = experiment: as above; conditions: P. falciparum in erythrocytes, SYBR Green DNA, 72 h; series mostly up to 28.7 µM
Outline: as §1

C2A = experiment: as above; conditions: P. falciparum in erythrocytes, SYBR Green DNA, 72 h; series mostly up to 28.7 µM
Outline: as §1

CP185 = experiment: as above; conditions: P. falciparum in erythrocytes, SYBR Green DNA, 72 h; series mostly up to 28.7 µM
Outline: as §1

CP191 = experiment: as above; conditions: P. falciparum in erythrocytes, SYBR Green DNA, 72 h; series mostly up to 28.7 µM
Outline: as §1

CP192 = experiment: as above; conditions: P. falciparum in erythrocytes, SYBR Green DNA, 72 h; series mostly up to 28.7 µM
Outline: as §1

CP194 = experiment: as above; conditions: P. falciparum in erythrocytes, SYBR Green DNA, 72 h; series mostly up to 28.7 µM
Outline: as §1

CP203 = experiment: as above; conditions: P. falciparum in erythrocytes, SYBR Green DNA, 72 h; series mostly up to 28.7 µM
Outline: as §1

CP215 = experiment: as above; conditions: P. falciparum in erythrocytes, SYBR Green DNA, 72 h; series mostly up to 28.7 µM
Outline: as §1

CP217 = experiment: as above; conditions: P. falciparum in erythrocytes, SYBR Green DNA, 72 h; series mostly up to 28.7 µM
Outline: as §1

CP237 = experiment: as above; conditions: P. falciparum in erythrocytes, SYBR Green DNA, 72 h; series mostly up to 28.7 µM
Outline: as §1

CP201 = experiment: as above; conditions: P. falciparum in erythrocytes, SYBR Green DNA, 72 h; series mostly up to 28.7 µM
Outline: as §1

CP211 = experiment: as above; conditions: P. falciparum in erythrocytes, SYBR Green DNA, 72 h; series mostly up to 28.7 µM
Outline: as §1
Potency is the fitted concentration of half-maximal effect.

Clc1ccc(CO/N=C(\Cn2ccnc2)c2ccc(Cl)cc2Cl)c(Cl)c1
active: Potency ([1]; parasite line A) 3.55 µM | Potency ([1]; parasite line B) 2.82 µM | Potency (3D7) 2.82 µM | Potency (7G8) 1.12 µM | Potency (AA1029) 5.01 µM | Potency (AS120) 2.24 µM | Potency (ATS189) 3.98 µM | Potency (ATS95) 6.31 µM | Potency (C2A) 10 µM | Potency (CP185) 10 µM | Potency (CP191) 3.98 µM | Potency (CP192) 16.9 µM | Potency (CP194) 10.7 µM | Potency (CP203) 5.36 µM | Potency (CP215) 6.75 µM | Potency (CP217) 3.98 µM | Potency (CP237) 3.98 µM

O=c1n(Cl)c(=O)n(Cl)c(=O)n1Cl
inactive: activity, negative = inhibition ([1]; parasite line A) 0.0387% | activity, negative = inhibition ([1]; parasite line B) 2.68% | Potency (3D7) | Potency (7G8) | Potency (AA1029) | Potency (AS120) | Potency (ATS189) | Potency (ATS95) | Potency (C2A) | Potency (CP185) | Potency (CP191) | Potency (CP192) | Potency (CP194) | Potency (CP201) | Potency (CP203) | Potency (CP211) | Potency (CP215) | Potency (CP217) | Potency (CP237)

CC(C)NCC(O)c1ccc(N)c(C#N)c1 (stereo not given)
inactive: activity, negative = inhibition ([1]; parasite line A) 10.9% | activity, negative = inhibition ([1]; parasite line B) -9.32% | Potency (3D7) | Potency (7G8) | Potency (AA1029) | Potency (AS120) | Potency (ATS189) | Potency (ATS95) | Potency (C2A) | Potency (CP185) | Potency (CP191) | Potency (CP192) | Potency (CP194) | Potency (CP201) | Potency (CP211) | Potency (CP215) | Potency (CP217) | Potency (CP237)

CNC(=O)NC(O)C(Cl)(Cl)Cl (stereo not given)
inactive: activity, negative = inhibition ([1]; parasite line A) 0.151% | activity, negative = inhibition ([1]; parasite line B) 3.59% | Potency (3D7) | Potency (7G8) | Potency (AA1029) | Potency (AS120) | Potency (ATS189) | Potency (ATS95) | Potency (C2A) | Potency (CP185) | Potency (CP191) | Potency (CP192) | Potency (CP194) | Potency (CP201) | Potency (CP211) | Potency (CP215) | Potency (CP217) | Potency (CP237)

C[C@]12CC[C@H]3[C@@H](CC=C4C[C@@H](O)CC[C@@]43C)[C@@H]1CC[C@@H]2O
inactive: activity, negative = inhibition ([1]; parasite line A) 1.98% | activity, negative = inhibition ([1]; parasite line B) 6.49% | Potency (3D7) | Potency (7G8) | Potency (AA1029) | Potency (AS120) | Potency (ATS189) | Potency (ATS95) | Potency (C2A) | Potency (CP185) | Potency (CP191) | Potency (CP192) | Potency (CP194) | Potency (CP201) | Potency (CP211) | Potency (CP215) | Potency (CP217) | Potency (CP237)

CCN(CC)C(C)C(=O)c1ccccc1 (stereo not given)
inactive: activity, negative = inhibition ([1]; parasite line A) -2.34% | activity, negative = inhibition ([1]; parasite line B) 12.3% | Potency (3D7) | Potency (7G8) | Potency (AA1029) | Potency (AS120) | Potency (ATS189) | Potency (ATS95) | Potency (C2A) | Potency (CP185) | Potency (CP191) | Potency (CP192) | Potency (CP194) | Potency (CP201) | Potency (CP211) | Potency (CP215) | Potency (CP217) | Potency (CP237)

c1cc2c(c(N3CCNCC3)c1)OCCO2
inactive: activity, negative = inhibition ([1]; parasite line A) 8.64% | activity, negative = inhibition ([1]; parasite line B) 11.7% | Potency (3D7) | Potency (7G8) | Potency (AA1029) | Potency (AS120) | Potency (ATS189) | Potency (ATS95) | Potency (C2A) | Potency (CP185) | Potency (CP191) | Potency (CP192) | Potency (CP194) | Potency (CP201) | Potency (CP203) | Potency (CP211) | Potency (CP215) | Potency (CP217) | Potency (CP237)

COCC(=O)N(c1c(C)cccc1C)C(C)C(=O)OC (stereo not given)
inactive: Potency (3D7) | Potency (7G8) | Potency (AA1029) | Potency (C2A) | Potency (CP192) | Potency (CP194) | Potency (CP201) | Potency (CP203) | Potency (CP211) | Potency (CP215) | Potency (CP237)

COP(=O)(OC)OC=C(Cl)Cl
inactive: activity, negative = inhibition ([1]; parasite line A) 5.3% | activity, negative = inhibition ([1]; parasite line B) 13.3% | Potency (3D7) | Potency (AA1029) | Potency (AS120) | Potency (ATS189) | Potency (ATS95) | Potency (C2A) | Potency (CP185) | Potency (CP191) | Potency (CP192) | Potency (CP194) | Potency (CP201) | Potency (CP211) | Potency (CP215) | Potency (CP217) | Potency (CP237)

C=CCOC(Cn1ccnc1)c1ccc(Cl)cc1Cl (stereo not given)
active: Potency ([1]; parasite line B) 10 µM | Potency (3D7) 11.2 µM | Potency (7G8) 2 µM | Potency (AA1029) 8.91 µM | Potency (AS120) 5.01 µM | Potency (ATS189) 10 µM | Potency (ATS95) 8.91 µM | Potency (CP194) 15.1 µM | Potency (CP215) 12 µM | Potency (CP217) 11.2 µM | Potency (CP237) 4.47 µM

Cc1c(Cl)c(=O)oc2cc(OP(=O)(OCCCl)OCCCl)ccc12
active: Potency ([1]; parasite line A) 8.91 µM | Potency (7G8) 12.6 µM | Potency (AA1029) 11.2 µM | Potency (AS120) 11.2 µM | Potency (ATS189) 11.2 µM | Potency (ATS95) 7.94 µM | Potency (C2A) 10 µM | Potency (CP191) 10 µM | Potency (CP194) 9.53 µM | Potency (CP201) 13.5 µM | Potency (CP211) 9.53 µM | Potency (CP215) 9.53 µM | Potency (CP217) 8.91 µM | Potency (CP237) 7.94 µM

N#Cc1nn(-c2c(Cl)cc(C(F)(F)F)cc2Cl)c(N)c1S(=O)C(F)(F)F (stereo not given)
active: Potency ([1]; parasite line A) 5.01 µM | Potency ([1]; parasite line B) 8.91 µM | Potency (3D7) 8.91 µM | Potency (7G8) 3.55 µM | Potency (AA1029) 8.91 µM | Potency (ATS95) 12.6 µM | Potency (C2A) 8.91 µM | Potency (CP191) 6.31 µM | Potency (CP194) 15.1 µM | Potency (CP201) 13.5 µM | Potency (CP217) 8.91 µM | Potency (CP237) 5.01 µM

O=C1NCN(c2ccccc2)C12CCN(CCCOc1ccc(F)cc1)CC2
active: Potency (7G8) 11.2 µM | Potency (CP237) 5.01 µM
inactive: activity, negative = inhibition ([1]; parasite line B) -11.5% | Potency (3D7) | Potency (CP192) | Potency (CP201) | Potency (CP215)

ClC1=C(Cl)C2(Cl)C(CBr)CC1(Cl)C2(Cl)Cl (stereo not given)
inactive: activity, negative = inhibition ([1]; parasite line A) -10.4% | activity, negative = inhibition ([1]; parasite line B) -10.5% | Potency (AA1029) | Potency (AS120) | Potency (ATS189) | Potency (ATS95) | Potency (C2A) | Potency (CP185) | Potency (CP191) | Potency (CP192) | Potency (CP194) | Potency (CP201) | Potency (CP211) | Potency (CP215) | Potency (CP217) | Potency (CP237)
